29 compounds from ChEMBL document CHEMBL1157539, “Thousands of chemical starting points for antimalarial lead identification” (Nature, 2010) can be followed below.

Holding throughout (format): functional
For experiment [1], the system named is Plasmodium falciparum. Briefly: GSK_TCMDC: Inhibition of Plasmodium falciparum 3D7 in whole red blood cells, using parasite LDH activity as an index of growth. Test compounds present at 2uM.
Experiment [2] has as its system Plasmodium falciparum. Put plainly: GSK_TCMDC: Inhibition of Plasmodium falciparum Dd2 in whole red blood cells, using parasite LDH activity as an index of growth. Test compounds present at 2uM.
In another experiment the test system is HepG2. Put plainly: GSK_TCMDC: Percent inhibition of human HepG2 cell line. Test compounds present at 10uM.

In general, Inhibition refers to the percentage by which the read-out fell short of the control. Consider `CC[C@H](C)CNC(=O)c1cncc(-c2cccc(CNC3Cc4ccccc4C3)c2)c1.O=C(O)C(F)(F)F`, for which the Inhibition was found to be 100% with Plasmodium falciparum [1], 76% with Plasmodium falciparum [2] and 5% in the experiment with HepG2.

`O=C(Nc1cncc(NC(=O)c2ccc(Cl)c(Cl)c2)c1)c1ccc(Cl)c(Cl)c1`: the results for the Inhibition with Plasmodium falciparum [1], with Plasmodium falciparum [2] and in the experiment on HepG2 were 100%, 70% and 12%, respectively.

With `Cc1cc2nc(-c3cc(-c4cccc(NS(C)(=O)=O)c4)cnc3N)[nH]c2cc1C`, the Inhibition with Plasmodium falciparum [1] is 100%; in the experiment on Plasmodium falciparum [2] it was 32%; in the experiment on HepG2, 43%.

For the compound `COc1ccc(C(=O)N2CCC3(CC2)C(=O)N(CC(=O)NC2CCCCC2)CN3c2ccccc2)c(OC)c1`, the Inhibition was 100% in the experiment with Plasmodium falciparum [1], 99% with Plasmodium falciparum [2] and 4% in the experiment with HepG2.

On to `COc1ccc(CN2CCC(CNCCc3ccccc3Oc3ccccc3)CC2)cc1.O=C(O)C(F)(F)F`, for which the Inhibition with Plasmodium falciparum [1] was found to be 85%; in the experiment with Plasmodium falciparum [2], 56%; with HepG2, 99%.

In the case of `COc1cccc(-c2cccc(CNC3CCN(CC4Cn5c(=O)ccc6ccc(F)c4c65)CC3)c2)c1.O=C(O)C(F)(F)F` (configuration not stated), the values for the Inhibition in the experiment with Plasmodium falciparum [1], with Plasmodium falciparum [2] and in the experiment with HepG2 were 99%, 15% and 23%, respectively.

Turning to `CCN(CCN(C)C)Cc1ccc(-c2ccc(NS(=O)(=O)c3cccc(Cl)c3)cc2)cc1.O=C(O)C(F)(F)F`, the Inhibition with Plasmodium falciparum [1] was determined as 97%; with Plasmodium falciparum [2], 40%; in the experiment with HepG2 it was 43%.

On to `OCCN1CCN(C(=S)Nc2ccccc2)CC1`, for which the results for the Inhibition with Plasmodium falciparum [1], with Plasmodium falciparum [2] and in the experiment with HepG2 were 97%, 7% and 6%, respectively.

For the compound `COc1ccc(CNCCCCCCNCCc2ccc(Cl)cc2)cc1OC.Cl`, the Inhibition in the experiment with Plasmodium falciparum [1] is listed as 96%; in the experiment with Plasmodium falciparum [2] it was 0%; in the experiment with HepG2, 21%.

For the compound `COc1cccc2sc(Nc3nc(-c4ccccn4)cs3)nc12`, the results for the Inhibition in the experiment on Plasmodium falciparum [1], with Plasmodium falciparum [2] and in the experiment on HepG2 were 94%, 76% and 41%, respectively.

As for `Cc1cccc2nc(-c3cccc(-c4cccc(NC(=O)c5cnn6cccnc56)c4)c3)[nH]c12`, the results for the Inhibition in the experiment with Plasmodium falciparum [1], with Plasmodium falciparum [2] and with HepG2 were 100%, 17% and 14%, respectively.

Turning to `O=C(Nc1ccc(Cl)cc1)c1cc(Cl)ccc1NC(=O)C1CCc2ccccc2O1` (configuration not stated), the Inhibition in the experiment with Plasmodium falciparum [1] amounted to 98%; in the experiment on Plasmodium falciparum [2] it was 63%; in the experiment with HepG2, 1%.

Turning to `O=C(N[C@H]1CCN(Cc2ccc(OCCN3CCNCC3)c(Br)c2)C1)c1ccc(Cl)c(Cl)c1.O=C(O)C(F)(F)F`, the results for the Inhibition in the experiment on Plasmodium falciparum [1], in the experiment with Plasmodium falciparum [2] and in the experiment on HepG2 were 100%, 36% and 69%, respectively.

For the compound `O=C(/C=C/c1ccc(Cl)c(Cl)c1)NCCCCCN1CCC(NC(=O)c2ccc(F)cc2)CC1`, the Inhibition with Plasmodium falciparum [1] is given as 100%; in the experiment with Plasmodium falciparum [2], 13%; in the experiment on HepG2, 14%.

For the compound `COc1cc(OC)c2c(C)cc(NCCCn3ccnc3)nc2c1`, the Inhibition with Plasmodium falciparum [1] worked out at 100%; with Plasmodium falciparum [2], 22%; in the experiment with HepG2 it was 6%.

Regarding `O=C(Nc1ccccc1)Nc1cccc(-c2ccc(-c3nc4cc(C(F)(F)F)ccc4[nH]3)cc2)c1`, the Inhibition in the experiment with Plasmodium falciparum [1] was determined as 100%; in the experiment with Plasmodium falciparum [2] it was 37%; in the experiment on HepG2, 48%.

Consider `CN1CCC(N2CCN(Cc3ccc(-c4cccc(-c5nc6ccccc6[nH]5)c4)cc3)CC2)CC1.O=C(O)C(F)(F)F`, for which the Inhibition is recorded as 99% in the experiment on Plasmodium falciparum [1], 100% in the experiment on Plasmodium falciparum [2] and 48% in the experiment with HepG2.

`CCN(CC)CCNc1ccc(Nc2ccnc3cc4ccccc4cc23)cc1`: the Inhibition in the experiment on Plasmodium falciparum [1] worked out at 100%; in the experiment on Plasmodium falciparum [2] it was 99%; in the experiment on HepG2 it was 36%.

In the case of `Cc1ccc(Cn2ncc(N3CCNCC3)c(Cl)c2=O)cc1NC(=O)Nc1ccc(-c2ccccc2)cc1.O=C(O)C(F)(F)F`, the Inhibition is reported as 90% with Plasmodium falciparum [1], 30% in the experiment with Plasmodium falciparum [2] and 56% with HepG2.

Take `Fc1cccc(COc2ccc(Nc3ncnc4sc(C#CC5CCCCN5)cc34)cc2Cl)c1.O=C(O)C(F)(F)F` (configuration not stated): the results for the Inhibition in the experiment with Plasmodium falciparum [1], in the experiment with Plasmodium falciparum [2] and with HepG2 were 100%, 100% and 30%, respectively.

As for `CC(=O)Nc1nc(C(=O)Nc2ccc(-c3ccc(-c4nc5ccccc5[nH]4)cc3)cc2)cs1`, the Inhibition in the experiment with Plasmodium falciparum [1] turned out to be 100%; in the experiment on Plasmodium falciparum [2], 53%; in the experiment on HepG2, 38%.

In the case of `Cc1cc(C)c2cc(CNCCCNc3nc4ccccc4[nH]3)[nH]c2c1`, the Inhibition with Plasmodium falciparum [1] was 100%; with Plasmodium falciparum [2], 0%; with HepG2, 32%.

With `Br.N=C1N=C(N)NC2(CCCCC2)N1OCC1CCCCC1`, the Inhibition with Plasmodium falciparum [1] is 96%; in the experiment with Plasmodium falciparum [2] it was 49%; with HepG2, 70%.

On to `NC(=O)c1cc2nc(NC3CCC3)nc(Nc3cccc4[nH]ncc34)c2[nH]1.O=CO`, for which the Inhibition in the experiment on Plasmodium falciparum [1] is 100%; in the experiment on Plasmodium falciparum [2] it was 62%; in the experiment on HepG2, 9%.

On to `CCOc1ncccc1CN1CCC(N2CCc3cc(NC(=O)c4ccco4)ccc32)C1` (configuration not stated), for which the values for the Inhibition in the experiment with Plasmodium falciparum [1], in the experiment with Plasmodium falciparum [2] and in the experiment with HepG2 were 90%, 94% and 3%, respectively.

Consider `CCCCCN1CCCN(Cc2cccc(NC(=O)c3cc4ccccc4s3)c2)CC1.O=C(O)C(F)(F)F`, for which the Inhibition with Plasmodium falciparum [1] came out at 99%; in the experiment with Plasmodium falciparum [2], 30%; in the experiment on HepG2 it was 29%.

For `CC(=O)Nc1cccc(Nc2nccc(Nc3ccc(Oc4ccccc4)cc3)n2)c1.Cl`, the Inhibition amounted to 100% in the experiment on Plasmodium falciparum [1], 99% in the experiment on Plasmodium falciparum [2] and 15% in the experiment with HepG2.

Consider `COc1cc(Cl)c(C)cc1-n1cc(C(=O)c2cc(Br)ccc2O)cc(C#N)c1=O`, for which the values for the Inhibition with Plasmodium falciparum [1], in the experiment on Plasmodium falciparum [2] and in the experiment on HepG2 were 95%, 35% and 3%, respectively.

Consider `CCCCCCCN1CCC(NC(=O)Nc2ccnc3ccc(OC)cc23)C(CO)C1.O=C(O)C(=O)O` (configuration not stated), for which the Inhibition in the experiment on Plasmodium falciparum [1] is recorded as 94%; with Plasmodium falciparum [2], 69%; in the experiment on HepG2 it was 23%.
